# Screening data: PubChem BioAssay, National Center for Advancing Translational Sciences (NCATS)
# TRPML1 ag = activates the human TRPML1 channel. Q9GZU1. activation, % (concentration not given with the values). TRPML1-expressing cells, Ca2+ dye fluorescence, FDSS. hit rate 0.12% among 410,000; in the data active = activation above about 50%; inconclusive = mostly about 30% to 49%
#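 Calcium fluorescence on an FDSS kinetic reader gave the read-out. Tet-induced TRPML1-DL cells were plated overnight, dye-loaded (Ca8 with quencher, 45-90 min, room temperature, dark), then read 110 s after compound addition, and again 110 s after 4uM final 54-4 (EC80).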
# TRPV1 PAM = potentiators of human vanilloid receptor 1 (TRPV1); potentiation, % at 8.33 µM; AID 540277; hit rate 0.02% among 320,000; Q8NER1; TRPV1-expressing cells, Fluo-8 calcium influx, capsaicin EC20 potentiation; in the data active = potentiation above about 80%; inconclusive = between about 30% and that limit
# Target sequence (Q8NER1 whole entry, looked up): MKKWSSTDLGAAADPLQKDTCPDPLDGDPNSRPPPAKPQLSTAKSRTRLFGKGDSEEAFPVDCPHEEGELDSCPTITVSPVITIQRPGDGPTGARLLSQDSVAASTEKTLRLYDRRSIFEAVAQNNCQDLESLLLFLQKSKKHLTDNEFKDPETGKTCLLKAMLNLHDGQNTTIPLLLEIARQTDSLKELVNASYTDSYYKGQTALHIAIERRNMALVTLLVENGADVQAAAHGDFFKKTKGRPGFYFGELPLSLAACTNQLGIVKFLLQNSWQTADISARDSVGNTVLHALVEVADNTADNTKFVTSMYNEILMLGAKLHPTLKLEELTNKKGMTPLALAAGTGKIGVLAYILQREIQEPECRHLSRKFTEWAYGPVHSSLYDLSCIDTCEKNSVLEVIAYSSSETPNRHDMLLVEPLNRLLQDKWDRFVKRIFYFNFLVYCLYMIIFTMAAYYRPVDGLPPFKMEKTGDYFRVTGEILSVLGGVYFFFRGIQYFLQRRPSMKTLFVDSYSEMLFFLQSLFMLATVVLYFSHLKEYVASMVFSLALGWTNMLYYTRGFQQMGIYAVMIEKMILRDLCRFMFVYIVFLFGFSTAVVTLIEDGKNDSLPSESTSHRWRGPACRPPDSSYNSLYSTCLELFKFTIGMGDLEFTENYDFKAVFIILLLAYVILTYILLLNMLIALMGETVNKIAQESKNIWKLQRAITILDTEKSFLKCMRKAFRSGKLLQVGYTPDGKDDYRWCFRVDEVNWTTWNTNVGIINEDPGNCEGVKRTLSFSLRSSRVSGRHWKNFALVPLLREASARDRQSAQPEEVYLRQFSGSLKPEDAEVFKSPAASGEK
#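 TRPV1-expressing cells were cultured overnight at 35.5C and loaded with Fluo-8 calcium dye for 40 to 90 min at room temperature. After a 10 s baseline, compound was added and calcium influx was read kinetically for 3 min (ex 480/em 520 nm).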
# KCNH2 3.1 inh = inhibitors of human KCNH2 3.1 potassium channel isoform; hit rate 0.95% among 340,000; U2OS KCNH2 3.1, thallium flux FluxOr; active compounds read low; activity change, % (tested at about 1.8 µM); AID 720553;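 active = maximum activity change below -70%; inconclusive = maximum activity change from -70% to -50%; inactive = maximum activity change above -50%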;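 also: thallium influx rate constant from kinetic fluorescence after stimulation buffer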
#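 Kinetic fluorescence (2 min after stimulation buffer) measures Tl+ influx through KCNH2 3.1 expressed by viral transduction in U2OS cells; the rate constant is normalized against DMSO controls serving as positive and negative references.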
# TRPML1 blocker = blocks the human TRPML1 channel. Q9GZU1. TRPML1-inducible cells, Ca2+ dye fluorescence, FDSS; active compounds read low; inhibition of EC80 agonist-evoked calcium signal. activity change, negative = inhibition, % (no concentration beside the values). hit rate 0.02% among 390,000. AID 624415; in the data active = activity change below about -50%; inconclusive = between about -30% and that limit;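 also: stimulus is agonist 54-4 at its EC80 concentration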
#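 TRPML1-DL cells, Tet-induced overnight (~16 h, 37 °C) at 1,500 cells/well, were loaded with Ca8 no-wash dye plus quencher for 45-90 min at room temperature. Compounds were pinned during FDSS kinetic reading; agonist 54-4 at EC80 (4 uM final) then added.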
# TRPV1 agonist = activates the human vanilloid receptor TRPV1; Q8NER1; TRPV1-expressing cells, Fluo-8 calcium influx, agonist mode; activation, % at 8.33 µM; hit rate 0.19% among 320,000; in the data active = activation above about 80%; inconclusive = between about 30% and that limit
#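 Fluo-8 calcium influx in TRPV1-expressing cells, kinetic read (ex 480/em 520 nm). Compound added and read 3 min for agonist activity, followed by capsaicin at EC20 final and 2 min further read for enhancement.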
# KCNH2 WT inh = inhibitors of human wildtype KCNH2 potassium channel; U2OS, BacMam KCNH2, thallium flux FluxOr; active compounds read low; activity change, % at 1.84 µM; hit rate 0.37% among 340,000;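 active = maximum activity change below -70%; inconclusive = maximum activity change between -70% and -50%; inactive = maximum activity change above -50%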
#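 U2OS cells were transduced with wild-type KCNH2 virus (2.03 x 10^8 / mL) for 4 h at room temperature, then cultured overnight at 37 C. Thallium flux was read with FluxOr dye. Rate constants were normalized to DMSO controls.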
# Numbers stand for hits; 0 = inactive; ? = inconclusive; - = not tested or not shown. Compounds with a hit are over-represented: about 1.3% of the library has one in this group of screens.
SMILES,TRPML1 ag,TRPV1 PAM,KCNH2 3.1 inh,TRPML1 blocker,TRPV1 agonist,KCNH2 WT inh
OCCC1CN(Cc2cc(F)ccc2F)CCN1CCCc1ccccc1 (configuration not stated),0,0,0,0,0,0
COc1cc(CNC(=O)CCCC(=O)c2ccccc2)cc(OC)c1OC,0,0,0,0,0,0
Cc1ccc(OCC(=O)N/N=C\c2cccs2)c([N+](=O)[O-])c1,0,?,0,0,0,0
CCn1c(SCC(=O)NCc2ccco2)nnc1-c1cccs1,0,0,-74.0,0,0,0
COc1ccc(C(=S)N2CCN(c3ccccc3Cl)CC2)cc1OC,0,0,0,0,0,0
Cc1ccc(-n2nnnc2SC(C)C(=O)NCC(=O)Nc2ccc(F)c(F)c2F)c(C)c1 (configuration not stated),0,0,0,0,0,0
CCCc1cc(=O)oc2cc(OCc3ccc(OC)cc3)c(Cl)cc12,0,0,-73.8,0,0,0
CN(C)S(=O)(=O)c1ccc(C(=O)NCCSc2c(-c3ccc(Br)cc3)[nH]c3ccccc23)cc1,0,-,-,0,-,-
COCCNC(=O)c1ccccc1NC(=O)c1nsc2ccccc12,0,-,-,0,-,-
CC(C)(C)c1ccc(C(=O)C[n+]2ccc(Cl)c3ccc(Cl)cc32)cc1,0,-,-,-,-,-
O=[N+]([O-])c1ccc(N2CCN(Cc3cccc([N+](=O)[O-])c3)CC2)cc1,0,0,?,0,0,0
CC(=O)Nc1cc(C(=O)NCc2ccc(F)cc2)ccc1Sc1ccc(C)cc1,0,-,-,0,-,-
Cn1cnc(S(=O)(=O)N2CCC(C(=O)Nc3ccc(Cl)c(C(F)(F)F)c3)CC2)c1,0,-,-,0,-,-
CCCC(=O)N(CCN1CCOCC1)c1nc2c(C)ccc(C)c2s1,0,0,-85,0,0,0
Cc1ccc(S(=O)(=O)Cc2nc(-c3ccc(C(=O)NCc4ccccc4)cc3)oc2C)cc1,0,-,-,0,-,-
Cc1ccc(C(=O)N/C(=C\c2ccc(F)cc2)C(=O)NCc2ccncc2)cc1,0,0,-89.6,0,?,0
O=C(Nc1ccnn1C1CCN(CC2CC=CCC2)CC1)c1ccccc1Cl (configuration not stated),0,0,-79,0,0,0
O=C(Nc1ccc(F)cc1)c1oc2ccccc2c1NC(=O)C1CC1,0,0,0,0,82,0
Cc1cc(N2CCN(c3ccc(F)cc3)CC2)nc2cc(O)ccc12,0,0,-79.2,0,0,?
O=C(Nc1cccc(-n2cnnn2)c1)c1cc(Cl)nc(Cl)c1,0,0,0,0,?,0
CC1CC=CC2C1C(=O)N(Cc1ccccc1)C2c1ccc(F)c(Br)c1 (configuration not stated),0,-,-,0,-,-
Cc1cc(/C=C(/C#N)c2nc3ccccc3[nH]2)c(C)n1-c1cccc([N+](=O)[O-])c1,0,0,-133.7,0,0,-115.6
COc1cccc(CN(Cc2ccco2)C(c2ccc(F)cc2)c2nnnn2C(C)(C)C)c1 (configuration not stated),106,0,0,0,0,0
COc1ccc2nc(NC(=O)c3ccc(-n4nc(C)cc4C)cc3)sc2c1,68.3,0,0,0,0,0
CCOC(=O)Cc1csc(N/C(=N/S(=O)(=O)c2cc(Br)ccc2OCC)c2ccccc2)n1,0,0,-170,0,0,-261
SMILES,TRPML1 ag,TRPV1 PAM,KCNH2 3.1 inh,TRPML1 blocker,TRPV1 agonist,KCNH2 WT inh
O=C(CN1C(=O)COc2ccccc21)NCCc1ccc(Cl)cc1,0,-,-,0,-,-
CCOC(=O)N1CCN(C(=O)c2ccc3nc(-c4ccccc4)c(-c4ccccc4)nc3c2)CC1,0,0,0,0,0,0
Cc1ccc(OC(=O)N(C)C[C@@H]2OCc3cn(nn3)CCCC(=O)N([C@@H](C)CO)C[C@H]2C)cc1,0,-,-70,0,-,0
CCc1ccc(CN2CCC(n3nccc3NC(=O)c3cccc(F)c3)CC2)cc1,0,0,-101,0,0,-110
O=C(COC(=O)CC1SC(N2CCCC2)=NC1=O)Nc1c(F)c(F)c(F)c(F)c1F (configuration not stated),0,0,-74,0,0,0
O=C(O)c1cccc(N2C(=O)c3cccc4c(Cl)ccc(c34)C2=O)c1,0,0,0,0,0,0
CCCS(=O)(=O)c1ncc(Cl)c(C(=O)Nc2sc3c(c2C(=O)NCC)CCCC3)n1,0,-,-,-,-,-
Cc1ccccc1OCC(=O)Nc1ccc([N+](=O)[O-])cc1,0,0,0,0,0,-168.7
COC(=O)c1cc(Cl)c(NC(=O)/C=C/c2ccc(Cl)cc2)cc1OC,0,0,-79.6,0,0,0
